Inconclusive results are not listed. The source made the active and inactive calls. The call rests on the fitted dose curve; in most records, active means well fitted inhibition curve with a large enough effect; inconclusive means small, poorly fitted or top-dose-only effect; inactive means flat fitted curve, though single readings scatter.
On the % scale 0 is the no-effect control and ±100 the full control effect.

The target of the assay is Calcium and integrin-binding protein 1 (Homo sapiens) (UniProt Q99828). Put plainly: Primary qHTS for Identification of Calcium Integrin Binding Protein 1 (CIB1) Competitor (AID 1508620).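 Further: GST tagged CIB1 binding a fluorescein labelled alphaIIb integrin peptide tracer; top concentration of the series differs between compounds.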 As to conditions: CIB1-GST / FITC-alphaIIb peptide fluorescence polarization; series mostly up to 114 µM; activity change, negative = inhibition: at the top concentration. Put shortly: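 CIB1-GST (1 uM final) and compound incubated 15 min at room temperature before adding FITC-alphaIIb peptide tracer (100 nM final). Competition for binding read by fluorescence polarization (ex 480, em 540) after another 15 min at room temperature.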
Calcium and integrin-binding protein 1 (Homo sapiens), sequence (Q99828 whole entry, looked up): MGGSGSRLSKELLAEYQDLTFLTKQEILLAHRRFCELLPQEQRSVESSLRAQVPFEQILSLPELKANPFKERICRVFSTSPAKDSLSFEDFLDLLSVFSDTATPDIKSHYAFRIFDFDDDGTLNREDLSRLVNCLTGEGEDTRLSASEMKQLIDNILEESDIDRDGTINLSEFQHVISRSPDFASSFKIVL
For `O=S(=O)(c1ccc(Br)cc1)N1CCN(S(=O)(=O)c2ccc3c(c2)OCCO3)CC1`, the “activity change, negative = inhibition” value was 5.25% (inactive).

For `Cc1cc2c(s1)c1cnn(Cc3c(Cl)ccc(C)c3F)c(=O)c1n2C`, the “activity change, negative = inhibition” value is -13.7% (inactive). Still for that read-out and setting: for `N=c1c2c(ncn1-c1ccccc1)Oc1ccc3ccccc3c1C2c1ccc2c(c1)CCO2` (stereo not given) the value was 65.5% (inactive); for `COc1cccc(-c2ccc3ncnc(NCc4cccc(F)c4)c3c2)c1`, 3.98% (inactive).

As to `Nc1ccc2c(=O)n3nc(Nc4ccc5c(c4)CCC5)sc3nc2c1`, the “activity change, negative = inhibition” value is -16.4% (inactive). On the same count and under the same terms, to `CCOc1ccc(CCNC(=O)c2cc3c(s2)CCC3)cc1OCC` belongs 19.4% (inactive); to `O=S(=O)(NC1CCCC(NS(=O)(=O)c2c(F)cccc2F)C1)c1ccc2c(c1)OCCO2` (stereo not given), -1.73% (inactive); to `O=C(Nc1ccc(Cl)c(C(F)(F)F)c1)Nc1cccc(-c2ccncc2)n1`, -1.54% (inactive). Still for that read-out and setting: for `Cn1nnnc1Sc1ncnc2scc(-c3cccc(F)c3)c12` the value was 0.739% (inactive). As to `O=C(NCc1ccc(F)cc1)n1c(-c2ccccc2)c(P(=S)(c2ccccc2)c2ccccc2)c2ccccc21`, the “activity change, negative = inhibition” value was -1.56% (inactive). The same measure, in the same setting: for `Cc1ccc(NC(=O)CN2C(=O)N/C(=C\c3cccn3-c3ccc(C(=O)NC#N)cc3)C2=O)cc1` the value was 8.03% (inactive); for `Cc1cc2c(s1)c1cnn(Cc3ccc(F)c(Cl)c3)c(=O)c1n2C`, 0.767% (inactive). Same read-out and setting: for `CS(=O)(=O)N1CCN(c2nc(-c3ccc(Br)cc3)cs2)CC1` the value was 1.11% (inactive); for `Cc1nnc2sc(-c3cccc(NC(=O)c4ccc(-c5cccc(Cl)c5)o4)c3)nn12`, -3.26% (inactive). In the case of `COc1cccc(C2c3c(ncn(-c4ccccc4C(C)(C)C)c3=N)Oc3ccc4ccccc4c32)c1` (stereo not given), the “activity change, negative = inhibition” value is 7.01% (inactive). The same measure, in the same setting: to `Cc1ccc(NS(=O)(=O)c2ccc3c(c2)CC(=O)N3)cc1C` belongs -0.567% (inactive). On to `c1ccc(CNCc2nnc(-c3cc4ccccc4[nH]3)o2)cc1`, for which the “activity change, negative = inhibition” value was -4.47% (inactive). With `CCOC(=O)CCC(=O)Nc1ncnc2c1C(c1ccccc1)c1c(ccc3ccccc13)O2` (stereo not given), the “activity change, negative = inhibition” value was 2.76% (inactive). On the same count and under the same terms, to `O=C(Nc1ccc2ccccc2c1)Nc1nnc(C2CCCCC2)s1` belongs 4.45% (inactive).

As for `N#Cc1c(-c2cccc(Br)c2)no[n+]1[O-]`, the “activity change, negative = inhibition” value is 4.21% (inactive). With `N#Cc1c(-c2ccc(F)c(Br)c2)no[n+]1[O-]`, the “activity change, negative = inhibition” value was -14.7% (inactive). For the compound `Cc1cc(-c2nnc3n2CCC3)c(C)n1-c1ccccc1`, the “activity change, negative = inhibition” value was 5.46% (inactive). Regarding `Cc1noc(C)c1-c1ccc2ncnc(NCc3ccc(C(F)(F)F)cc3)c2c1`, the “activity change, negative = inhibition” value was 1.92% (inactive). On the same count and under the same terms, for `O=Cc1ccc(-c2ccc3ncnc(NCc4cccs4)c3c2)o1` the value was 4.7% (inactive); for `COC(=O)c1ccc(O)c2ncccc12`, -10.9% (inactive); for `Cn1nnnc1Sc1ncnc2scc(-c3cnc(N)nc3)c12`, -1.45% (inactive). Consider `Nc1cccc(OCCn2c(CCNC(=O)C3CCCCC3)nc3ccccc32)c1`, for which the “activity change, negative = inhibition” value was -5.11% (inactive). Same read-out and setting: to `O=S(=O)(Nc1ccc(C2CCNCC2)cc1)c1ccc(NCc2cccc(Cl)c2O)cc1` belongs -24.7% (inactive); to `CC(=O)N1c2ccc(S(=O)(=O)Nc3ccc(C)c(C)c3)cc2CC1C` (stereo not given), 0.285% (inactive). The same measure, in the same setting: for `COc1ccc(C2=Nn3c(nnc3-c3ccc(OC)c(OC)c3)SC2)c(OC)c1` the value was 3.63% (inactive). Turning to `CCC1CCC2(C1)N=C(Nc1nc3ccccc3o1)NC1=C2C(=O)CCC1` (stereo not given), the Potency result is “inactive”.

On to `O=C1c2ccccc2C(=O)N1c1cncc2ccccc12`, for which the “activity change, negative = inhibition” value is 5.67% (inactive). Same read-out and setting: to `Cc1csc(CNc2ncnc3ccc(-c4ccc5c(c4)OCO5)cc23)c1` belongs 5.38% (inactive); to `CCOc1ccc(C(=O)Nc2ccc(-c3nc4ccccc4o3)cc2)cc1[N+](=O)[O-]`, 9.93% (inactive). Same read-out and setting: for `Cc1cc(N[S+](=O)([O-])c2ccc(NC(=O)Cc3ccc4c(c3)OCCO4)cc2)no1` the value was -13.6% (inactive); for `O=C(Nc1ccccn1)c1sc2ccccc2c1Cl`, 2.81% (inactive); for `Cc1cnc(-c2ccccc2C(C)O)nc1NCC1CCN(c2cccnc2)CC1` (stereo not given), 9.82% (inactive). The same measure, in the same setting: for `COc1ccc(-c2cncc(NC(=O)c3cccs3)c2)cc1OC` the value was 2.31% (inactive); for `COCC1CCCN(C(=O)CC(c2ccc3c(c2)OCO3)c2c(O)cc(OC)cc2OC)C1` (stereo not given), -3.64% [at 228 µM] (inactive); for `Cc1c([S+](=O)([O-])N2CCN([S+](=O)([O-])c3c(F)cccc3F)CC2)sc2ccc(Cl)cc12`, 2.6% (inactive).

Values taken from PubChem BioAssay (NCATS).
